Measurements: PubChem BioAssay (EPA / NIEHS)
Activity calls are given as the source filed them. The calls were made as follows: active = hit-call score of the fitted dose curve at least 0.9, where 1 is the maximum; inactive = score below 0.9.

What follows are molecules tested on Apolipoprotein A-V (APOA5) gene, APOA5 (gene 116519) (assay: LTEA_HepaRG_APOA5: Life Technologies and Expression Analysis (LTEA) Assay for Apolipoprotein A-V (APOA5) gene using HepaRG (AID 2283474)). Details: mRNA level, 48 h; actives raise or lower the signal.
How it was run: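 Human liver HepaRG cells are treated 48 h with test chemicals (100 uM top, half-log dilutions, 0.5% DMSO). APOA5 mRNA induction or loss is measured by qRT-PCR relative to vehicle.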

| SMILES | outcome | AC50 |
| --- | --- | --- |
| COP(=O)(NC(C)=O)SC (centres undefined) | inactive | – |
| CSc1nc(NC(C)C)nc(NC(C)C)n1 | – | 50 µM (active) |
| COP(=O)(OC)OC(Br)C(Cl)(Cl)Br (centres undefined) | inactive | – |
| CC(=NC#N)N(C)Cc1ccc(Cl)nc1 | inactive | – |
| CN1COCN(Cc2cnc(Cl)s2)C1=N[N+](=O)[O-] | inactive | – |
| COc1ccc(C(=CC(=O)N2CCOCC2)c2ccc(Cl)cc2)cc1OC | inactive | – |
| CNC(=O)ON=C(C)SC | inactive | – |
| CCOP(=S)(OCC)SCCSCC | inactive | – |
| COP(=O)(OC)C(O)C(Cl)(Cl)Cl (centres undefined) | inactive | – |
| CCOP(=O)(OCC)Oc1cc(C)nc(C(C)C)n1 | inactive | – |
| CCOP(=S)(OCC)Oc1ccc([N+](=O)[O-])cc1 | inactive | – |
| CC(C1CC1)C(O)(Cn1cncn1)c1ccc(Cl)cc1 (centres undefined) | inactive | – |
| CNC(=O)ON=C(SC)C(=O)N(C)C | inactive | – |
| CNC(=O)Oc1cccc2c1OC(C)(C)O2 | inactive | – |
| CCc1cnc(C2=NC(C)(C(C)C)C(=O)N2)c(C(=O)O)c1 (centres undefined) | inactive | – |
| Cc1cc(C2CC2)nc(Nc2ccccc2)n1 | inactive | – |
| CCCSP(=O)(OCC)SCCC | – | 12.9 µM (active) |
| COc1cc(OC)nc(Sc2cccc(Cl)c2C(=O)O)n1 | inactive | – |
| CC1(C(=O)Nc2ccc(O)c(Cl)c2Cl)CCCCC1 | inactive | – |
| CSc1nnc(C(C)(C)C)c(=O)n1N | inactive | – |
| CCC(=O)Nc1ccc(Cl)c(Cl)c1 | inactive | – |
| CCOP(=O)(NC(C)C)Oc1ccc(SC)c(C)c1 (centres undefined) | inactive | – |
| CC1=NNC(=O)N(/N=C/c2cccnc2)C1 | inactive | – |
| CSC1=N[C@@](C)(c2ccccc2)C(=O)N1Nc1ccccc1 | – | 33.8 µM (active) |
